Measured values taken from PubChem BioAssay AID808 (Columbia University Molecular Screening Center, 2007).
Hit rate of the full screen: of about 93,000 compounds, about 180 (0.19%) were called active.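 The calls were made as follows: active = activation above the screen mean plus 3 SD, with well images confirming the hit on visual review (cut at about 28% in these data, passing the limit was not always enough); inconclusive = activation above that limit but images do not confirm it; inactive = activation not above that limit.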 The full list was thinned out, with actives kept by preference.

Assay: enhancers of endothelial VCAM-1 upregulation by TNFa – imaging, HUVEC, TNFa stimulus, immunofluorescence, primary screen (AID 808);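 also: signal is the number of cytoplasmic VCAM-1 stained grains per positive cell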
Details: HUVEC TNFa-stimulated VCAM-1 immunofluorescence, high-content imaging; at 2 µM; hits give high values; scaled per plate to unstimulated/TNFa-only wells

Row | SMILES | activation
1 | O=C(Nc1ccncc1)c1c(F)cccc1F | 76.2% (active)
2 | Cc1cccc(Cn2c(SCCO)nc3c2c(=O)n(C)c(=O)n3C)c1 | -4.1% (inactive)
3 | CCOC(=O)c1ccc(NC(=O)CSc2ncccn2)cc1 | 21.4% (inactive)
4 | Cc1c(Nc2cc(N3CCCC(C)C3)c3nonc3c2[N+](=O)[O-])c(=O)n(-c2ccccc2)n1C (configuration not stated) | -5.2% (inactive)
5 | CN(C)CCCn1c(N)c(C#N)c2nc(C#N)c(C#N)nc21 | -7.9% (inactive)
6 | CCOC(=O)CSc1nc2c(c(=O)n(C)c(=O)n2C)n1Cc1ccccc1F | -0.2% (inactive)
7 | Cc1cccc(C)c1OC(=O)CSc1nnc(-c2ccccc2)o1 | 3.9% (inactive)
8 | Oc1ccc2nc(Cc3ccccc3)[nH]c2c1 | 5.6% (inactive)
9 | Cc1ccc(OCC(=O)Nc2cccc3c2CCCC3)cc1C | -1.7% (inactive)
10 | COc1ccc2c(c1OC)C(=O)N(c1ncn[nH]1)C2 | -7.1% (inactive)
11 | Cc1ccc(S(=O)(=O)N(CC(=O)NCCSC2CCCCC2)c2ccccc2F)cc1 | 8.5% (inactive)
12 | CCCc1cc(=O)[nH]c(SCc2ccc(C#N)cc2)n1 | -3% (inactive)
13 | COc1ccc(OC)c(NC(=O)CCN2CCC(C)CC2)c1 | 1.4% (inactive)
14 | C=CCOc1ccc(/C=N/n2cncn2)cc1OC | 4.4% (inactive)
15 | O=C(O)c1ccc(COc2c(F)c(F)cc(F)c2F)o1 | 1.5% (inactive)
16 | O=C(COC(=O)c1ccc(S(=O)(=O)N2CCc3ccccc3C2)cc1)NC(=O)NCc1ccco1 | -0.5% (inactive)
17 | Cc1cccc(N=C2NC(=O)CS2)c1C | -97.1% (inactive)
18 | Cc1cc(Nc2ccccc2)n(CCC#N)n1 | -2.1% (inactive)
19 | O=C(COc1ccc2ccccc2c1)N1CCN(C(=O)c2cccs2)CC1 | -21.6% (inactive)
20 | CCOC(=O)N1CCN(C(=O)c2cc3c(ccc4ccccc43)oc2=O)CC1 | -5.2% (inactive)
21 | Brc1ccc(-c2nnc(-c3ccccc3)o2)o1 | 20.5% (inactive)
22 | CCCOc1cc(C)c(S(=O)(=O)n2nnc3ccccc32)cc1C | 45.5% (active)
23 | Cc1ccc(N2C(=O)c3ccccc3C2(O)c2ncc[nH]2)cc1 (configuration not stated) | -0.7% (inactive)
24 | CC(CCc1ccccc1)NC(=O)c1ccc(Br)o1 (configuration not stated) | -95.4% (inactive)
25 | Cc1[nH]n(-c2ccc(Cl)cc2)c(=O)c1/C=N/n1c(C)nc2ccccc2c1=O | 9.2% (inactive)
26 | CSCc1cc(N2CCOCC2)nc(SCc2ccc(Cl)cc2Cl)n1 | -7.6% (inactive)

Row | SMILES | activation
27 | COCCNC(=O)c1snc2ccc(Cl)cc12 | 11.1% (inactive)
28 | COc1ccc(C(C(=O)NCc2ccccc2)N(Cc2cccs2)C(=O)c2cnccn2)cc1 (configuration not stated) | -2.8% (inactive)
29 | COc1ccccc1C(=O)C(O)c1ccccc1OC (configuration not stated) | 4.6% (inactive)
30 | CSc1nnc2c(n1)OC(c1cn(C)c3ccccc13)N(C(C)=O)c1ccccc1-2 (configuration not stated) | -5% (inactive)
31 | Cc1cc(C)n(-c2nc(O)cc(=O)[nH]2)n1 | -0.9% (inactive)
32 | CCOC(=O)c1c(N=CN(C)C)c(C#N)c2n1CCCC2 | -8.6% (inactive)
33 | CC(=O)Nn1cc2c(=O)n(C)c(=O)n(C)c2c1 | -8.2% (inactive)
34 | CCOC(=O)N1CCN(C(=O)CN(c2ccc(C)c(C)c2)S(=O)(=O)c2ccccc2)CC1 | 0.5% (inactive)
35 | COc1ccc(F)cc1S(=O)(=O)Nc1ccc2c(c1)OCO2 | 22.9% (inactive)
36 | COc1cccc(C(=O)Nc2ccc(NC(=O)c3ccco3)cn2)c1 | 8.2% (inactive)
37 | O=C(Nc1ccc(Sc2ccc(Br)cc2)cc1)c1ccco1 | -2.8% (inactive)
38 | COC(=O)C1=C(C)N=C2SC(C)C(=O)N2C1/C=C/c1ccccc1 (configuration not stated) | -6.2% (inactive)
39 | CCOc1ccc(NC(=O)CCC(=O)n2nc(C)cc2C)cc1 | -6.7% (inactive)
40 | CCCNC(=O)Nc1ccccc1C(=O)Nc1ccc(OC)cc1 | -2.4% (inactive)
41 | O=C(Nc1ncc2c(n1)CC(c1ccco1)CC2=O)c1ccc(Cl)cc1 (configuration not stated) | -91.4% (inactive)
42 | Cc1ccc(CCNC(=O)C2CCN(S(=O)(=O)N3CCCC3)CC2)cc1 | -9.5% (inactive)
43 | CN1CCN(c2nc3c(c(=O)[nH]c(=O)n3C)n2Cc2cccc3ccccc23)CC1 | -8.9% (inactive)
44 | CCCN1C(=O)C(NC(C)=O)c2cc(OC)ccc21 (configuration not stated) | -5.9% (inactive)
45 | COC(=O)c1c(-c2cccs2)csc1NC(=O)CSc1ncnc2sc(C)c(C)c12 | 1.8% (inactive)
46 | CCCCN(C)C(=O)C1CCN(Cc2ccccn2)CC1 | 35.5% (active)
47 | CC(C)OC(=O)c1cc(NC(=O)C2C3CCC(O3)C2C(=O)O)cc(C(=O)OC(C)C)c1 (configuration not stated) | 15.7% (inactive)
48 | CC(N)C12CC3CC(CC(O)(C3)C1)C2 (configuration not stated) | 1% (inactive)
49 | Nc1nonc1-c1noc(-c2ccc(Br)o2)n1 | 9.6% (inactive)
50 | O=C(CCCn1c(=O)[nH]c2cc(Cl)ccc2c1=O)NCCN1CCN(c2ccccc2)CC1 | 4% (inactive)
51 | Cc1cccc2cc(CN(Cc3ccc4c(c3)OCO4)Cc3nnnn3C3CCCC3)c(=O)[nH]c12 | 37.5% (active)
52 | Cc1ccc2c(c1)sc1ncc(NC(=O)c3ccccc3)c(=O)n12 | -3.1% (inactive)
